Measured values: PubChem BioAssay (NCI)
Where “and” joins values, the source holds several entries; their conditions need not be identical. Identical values can stand only once. Compounds without any hit were thinned out: in the full panel of roughly 83,000, 20% have a hit.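 Plates (96-well) were seeded with cells, treated with compound at one concentration, and incubated for 48 hours before percent growth was determined.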 Calls of active or inactive are those of the source. The calls were made as follows: active = growth percent below 10; inactive = the rest.

How the values were obtained:
Experiment in all cases: NCI-60 one-dose screen, 48 h (100 = growth as untreated, 0 = no growth, -100 = all killed)
Conditions in all cases: 10 µM
NCI-H23 lung = test system: NCI-H23 lung
NCI-H522 lung = test system: NCI-H522 lung
MDA-MB-231 breast = test system: MDA-MB-231 breast
M14 melanoma = test system: M14 melanoma
SK-MEL-5 melanoma = test system: SK-MEL-5 melanoma
UACC-62 melanoma = test system: UACC-62 melanoma
MOLT-4 leukemia = test system: MOLT-4 leukemia
SR leukemia = test system: SR leukemia
OVCAR-8 ovarian = test system: OVCAR-8 ovarian
OVCAR-5 ovarian = test system: OVCAR-5 ovarian
OVCAR-4 ovarian = test system: OVCAR-4 ovarian
SK-OV-3 ovarian = test system: SK-OV-3 ovarian
IGROV1 ovarian = test system: IGROV1 ovarian
HS 578T breast = test system: HS 578T breast
NCI/ADR-RES ovarian = test system: NCI/ADR-RES ovarian
T-47D breast = test system: T-47D breast
SW-620 colon = test system: SW-620 colon
MCF7 breast = test system: MCF7 breast
HCT-116 colon = test system: HCT-116 colon
KM12 colon = test system: KM12 colon

Structure (SMILES): NC1CCc2cc(O)c(O)cc2C1 (centres undefined)
- growth (NCI-H23 lung): 91.8% (inactive)
- growth (NCI-H522 lung): 92.3% (inactive)
- growth (MDA-MB-231 breast): 101% (inactive)
- growth (M14 melanoma): 83.5% (inactive)
- growth (SK-MEL-5 melanoma): 87.4% (inactive)
- growth (UACC-62 melanoma): 99.4% (inactive)
- growth (MOLT-4 leukemia): 66% (inactive)
- growth (SR leukemia): -24.1% (active)
- growth (OVCAR-8 ovarian): 101% (inactive)
- growth (OVCAR-5 ovarian): 91.4% (inactive)
- growth (OVCAR-4 ovarian): 98.7% (inactive)
- growth (SK-OV-3 ovarian): 104% (inactive)
- growth (IGROV1 ovarian): 97.9% (inactive)
- growth (HS 578T breast): 100% (inactive)
- growth (NCI/ADR-RES ovarian): 85.6% (inactive)
- growth (T-47D breast): 88.9% (inactive)
- growth (SW-620 colon): 93.1% (inactive)
- growth (MCF7 breast): 63.6% (inactive)
- growth (HCT-116 colon): 58.1% (inactive)
- growth (KM12 colon): 97.5% (inactive)

Structure (SMILES): C/C=C/CC(C)C(O)[C@H](NC(=O)[C@@H]1CCCN1C(=O)C(C)(C)NC(=O)CCCCCCCCC)C(=O)N[C@@](C)(CC)C(=O)N[C@@H](CCC(N)=O)C(=O)N[C@H](CCC(N)=O)C(=O)NC(C)(C)C(=O)NC(C)(C)C(=O)N[C@@H](CCC(N)=O)C(=O)N[C@H](CC(C)C)C(=O)N[C@H](CO)CC(C)C (some centres undefined)
- growth (NCI-H23 lung): 15.6% (inactive) and 49.3% (inactive)
- growth (NCI-H522 lung): -32.9% (active) and -26.1% (active)
- growth (MDA-MB-231 breast): -32.1% (active) and 53.6% (inactive)
- growth (M14 melanoma): -43.6% (active) and 20.4% (inactive)
- growth (SK-MEL-5 melanoma): -54.6% (active) and 12.6% (inactive)
- growth (UACC-62 melanoma): -19.1% (active) and 54.4% (inactive)
- growth (MOLT-4 leukemia): 18.8% (inactive) and 54.7% (inactive)
- growth (SR leukemia): -32.1% (active) and 8.34% (active)
- growth (OVCAR-8 ovarian): 5.65% (active) and 38.4% (inactive)
- growth (OVCAR-5 ovarian): 2.04% (active) and 49.9% (inactive)
- growth (OVCAR-4 ovarian): 81% (inactive) and 87.9% (inactive)
- growth (SK-OV-3 ovarian): 37.6% (inactive) and 80.8% (inactive)
- growth (IGROV1 ovarian): 34% (inactive) and 72.2% (inactive)
- growth (HS 578T breast): -51.7% (active) and -15.4% (active)
- growth (NCI/ADR-RES ovarian): 19.7% (inactive) and 35.4% (inactive)
- growth (T-47D breast): 28.6% (inactive) and 52% (inactive)
- growth (SW-620 colon): 38.1% (inactive) and 93% (inactive)
- growth (MCF7 breast): -2.63% (active) and 45.8% (inactive)
- growth (HCT-116 colon): 33.5% (inactive) and 78.4% (inactive)
- growth (KM12 colon): -32.5% (active) and 10.3% (inactive)

Structure (SMILES): COc1cccc2c1cc([N+](=O)[O-])c1c(C(=O)O)cc3c(c12)OCO3
- growth (NCI-H23 lung): 102% (inactive)
- growth (NCI-H522 lung): 95.9% (inactive)
- growth (MDA-MB-231 breast): 106% (inactive)
- growth (M14 melanoma): 103% (inactive)
- growth (SK-MEL-5 melanoma): 102% (inactive)
- growth (UACC-62 melanoma): 103% (inactive)
- growth (MOLT-4 leukemia): 99.6% (inactive)
- growth (SR leukemia): 106% (inactive)
- growth (OVCAR-8 ovarian): 102% (inactive)
- growth (OVCAR-5 ovarian): 106% (inactive)
- growth (OVCAR-4 ovarian): 108% (inactive)
- growth (SK-OV-3 ovarian): 113% (inactive)
- growth (IGROV1 ovarian): 106% (inactive)
- growth (HS 578T breast): 105% (inactive)
- growth (NCI/ADR-RES ovarian): 107% (inactive)
- growth (T-47D breast): 95.8% (inactive)
- growth (SW-620 colon): 101% (inactive)
- growth (MCF7 breast): 94.9% (inactive)
- growth (HCT-116 colon): 101% (inactive)
- growth (KM12 colon): 104% (inactive)

Structure (SMILES): CCCCCCCCCC(=O)N[C@@](C)(CC)C(=O)N1CCC[C@H]1C(=O)N[C@@H](CC(C)C)C(=O)N[C@@](C)(CC)C(=O)N[C@@H](CCC(N)=O)C(=O)N[C@H](CCC(N)=O)C(=O)NC(C)(C)C(=O)NC(C)(C)C(=O)N[C@@H](CCC(N)=O)C(=O)N[C@H](CC(C)C)C(=O)N[C@H](CO)CC(C)C
- growth (NCI-H23 lung): -78.3% (active) and -84.7% (active)
- growth (NCI-H522 lung): -84% (active) and -82.6% (active)
- growth (MDA-MB-231 breast): -92.2% (active) and -98.5% (active)
- growth (M14 melanoma): -80.7% (active) and -65.5% (active)
- growth (SK-MEL-5 melanoma): -94.2% (active) and -97.9% (active)
- growth (UACC-62 melanoma): -90.6% (active) and -99.6% (active)
- growth (MOLT-4 leukemia): -50.5% (active) and -25.3% (active)
- growth (SR leukemia): -31.3% (active) and 16.2% (inactive)
- growth (OVCAR-8 ovarian): -74.1% (active) and -63.2% (active)
- growth (OVCAR-5 ovarian): -98.7% (active) and -100% (active)
- growth (OVCAR-4 ovarian): -38.1% (active) and -35.2% (active)
- growth (SK-OV-3 ovarian): -77.5% (active) and -56.9% (active)
- growth (IGROV1 ovarian): -84.9% (active) and -85.5% (active)
- growth (HS 578T breast): -70.1% (active) and -58.6% (active)
- growth (NCI/ADR-RES ovarian): -82.9% (active) and -77% (active)
- growth (T-47D breast): -6.91% (active) and -59.3% (active)
- growth (SW-620 colon): -79.7% (active) and -77.5% (active)
- growth (MCF7 breast): -76.7% (active) and -77.6% (active)
- growth (HCT-116 colon): -66.1% (active) and -29% (active)
- growth (KM12 colon): -90.6% (active) and -93.5% (active)

Structure (SMILES): COc1cc2c(cc1OC)[C@@H]1N(CC2)C(=O)c2ccccc2[C@@]1(C)C(=O)O
- growth (NCI-H23 lung): 102% (inactive)
- growth (NCI-H522 lung): 99.8% (inactive)
- growth (MDA-MB-231 breast): 101% (inactive)
- growth (SK-MEL-5 melanoma): 101% (inactive)
- growth (UACC-62 melanoma): 95.8% (inactive)
- growth (MOLT-4 leukemia): 108% (inactive)
- growth (SR leukemia): 117% (inactive)
- growth (OVCAR-8 ovarian): 104% (inactive)
- growth (OVCAR-5 ovarian): 106% (inactive)
- growth (OVCAR-4 ovarian): 105% (inactive)
- growth (SK-OV-3 ovarian): 113% (inactive)
- growth (IGROV1 ovarian): 106% (inactive)
- growth (HS 578T breast): 108% (inactive)
- growth (NCI/ADR-RES ovarian): 106% (inactive)
- growth (T-47D breast): 116% (inactive)
- growth (SW-620 colon): 109% (inactive)
- growth (MCF7 breast): 97.4% (inactive)
- growth (HCT-116 colon): 111% (inactive)
- growth (KM12 colon): 113% (inactive)
